TDP1 cell CPT – DT40-hTDP1 cell growth loss with CPT. chicken DT40 Tdp1-/-;hTDP1 cells + 20 nM CPT, ATP luminescence, 48 h. Potency, µM (top dose mostly 46.2 µM), usual class: inhibitors. 420,000 tested, 12% active; further: nearly all actives have a fitted effect of over 55% in size
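Chicken DT40 Tdp1-/- cells stably complemented with human TDP1 were seeded at 400 cells/well in medium containing 20 nM camptothecin, exposed to pin-transferred compounds, and grown at 37 °C for at least 48 hr. Viability was read as ATP luminescence.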
IL-1B inflam inh – inhibitors of inflammasome signaling (IL-1 beta secretion) | THP-1 LPS/ATP IL-1B secretion, AlphaLISA, 16 h; hits give low values | activity change, % at 57.5 µM | 360,000 tested, 4.7% active; in the data active means activity change below about -50%; inconclusive means mostly about -30% to -49%
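THP-1 cells pretreated 1 hr with compounds (up to 57.5 uM final), then stimulated with LPS (250 ng/mL final) plus ATP (1.25 mM final); secreted IL-1B measured by AlphaLISA after 16 hr, decreased signal indicating inhibition.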
DT40 TDP1 no CPT – qHTS for Inhibitors of human tyrosyl-DNA phosphodiesterase 1 (TDP1): qHTS in cells in absence of CPT; 420,000 tested, 15% active; AID 686978, 2013; DT40 Tdp1-/- hTDP1 cells, no CPT, ATP luminescence, 48 h; Potency, µM (doses to about 46.2 µM), hits mostly inhibitors; further: nearly all actives have a fitted effect of over 55% in size
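Chicken DT40 Tdp1-/- cells stably complemented with human TDP1 were seeded at 400 cells/well with DMSO in place of 20 nM camptothecin. After compound pinning, cells grew at least 48 hr at 37 °C; viability read by CellTiter-Glo luminescence.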
HT1080 IDH1KD tx – kills HT-1080 cells with IDH1 knockdown | 360,000 tested, 2% active | HT-1080 IDH1 knockdown viability, ATP luminescence, 48 h | Potency, µM (series often up to 46.1 µM), actives largely listed as cytotoxic
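HT-1080-IDH1KD cells (IDH1 knocked down), 750/well in RPMI with 5% FBS, treated with compound 48 h at 37 degrees C. Viability by CellTiter-Glo luminescence, normalised to DMSO and no-cell wells; concentration-response curves classed.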
HT1080-NT tox – kills 2HG-producing HT-1080-NT fibrosarcoma cells; AID 686970; 360,000 tested, 1.6% active; HT-1080-NT fibrosarcoma viability, CellTiter-Glo ATP luminescence, 48 h; Potency, µM (doses to about 46.1 µM), most hits filed as cytotoxic;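 further: NT is the 2HG producing partner of a matched IDH1 knockdown line; nearly all actives have a fitted effect of over 55% in size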
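HT-1080-NT fibrosarcoma cells (2HG-overproducing), 750 cells/well in RPMI with 5% FBS, dosed after 2 h and incubated 48 h at 37C. CellTiter-Glo luminescence normalized to DMSO and no-cell wells; concentration-response curves fitted and classed.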
Each line names hits and unclear results; the compound was inactive in the other large screens. Rows were chosen to be rich in hits. Some 19% of all compounds tested hit in one or more screens of this group. Unless noted, the call rests on the fitted dose curve; in most records, active means well fitted curve in the direction sought with a large enough effect; inconclusive means small, poorly fitted or top-dose-only effect, or another doubt; inactive means no such curve, though single readings can be large; an effect the other way counts as inactive or inconclusive.

COc1ccc(CCNC(=O)C(C(=O)c2ccccc2)n2ccccc2=O)cc1OC (configuration not stated)	DT40 TDP1 no CPT 5.8µM
Cc1cccc(C)c1NC(=S)NC(=O)c1ccc(Br)o1	TDP1 cell CPT inconclusive, DT40 TDP1 no CPT inconclusive
N#Cc1ccc(-c2csc(NC(=O)C3CC3)n2)cc1	TDP1 cell CPT 0.73µM, DT40 TDP1 no CPT 0.37µM
CC(=O)NCCNc1nc2cc(-c3ccc(Cl)cc3C)sc2c(=O)n1C	TDP1 cell CPT inconclusive, DT40 TDP1 no CPT inconclusive
COCCn1c(COC)nc2ccccc21	none
Cc1ccc(NC(=O)C2CCCN2S(=O)(=O)c2cccc3nsnc23)c(Br)c1 (configuration not stated)	TDP1 cell CPT inconclusive, DT40 TDP1 no CPT 21µM (no result: IL-1B inflam inh, HT1080 IDH1KD tx, HT1080-NT tox)
Clc1ccc2nc(CN3CCCc4ccccc43)cn2c1	TDP1 cell CPT 13µM, IL-1B inflam inh -78, DT40 TDP1 no CPT 18µM, HT1080 IDH1KD tx inconclusive, HT1080-NT tox inconclusive
CN(Cc1ccccc1)C(=O)c1nn2cccnc2c1Cl	DT40 TDP1 no CPT inconclusive
CCOC(=O)C(C(=O)OCC)N(C#N)c1nc(N(C)C)nc(N(C)C)n1	IL-1B inflam inh -100
COc1ccc(NC(=O)NCCCN2CCN(c3cc(C)ccc3C)CC2)cc1	TDP1 cell CPT 8.2µM, DT40 TDP1 no CPT 8.2µM, HT1080 IDH1KD tx inconclusive, HT1080-NT tox inconclusive
COc1ccc(C2CC(c3ccc(C)cc3)=NN2C(=O)c2ccccc2)cc1 (configuration not stated)	TDP1 cell CPT 21µM, IL-1B inflam inh inconclusive, DT40 TDP1 no CPT 15µM, HT1080 IDH1KD tx inconclusive, HT1080-NT tox inconclusive
Cc1noc(C)c1COc1ccc(C(=O)N2CCC(C(N)=O)CC2)cc1	none
CCOCCc1nn2c(=O)cc(COC(=O)c3ccc(NC(=O)c4ccc(F)cc4)cc3)nc2s1	none (no result: IL-1B inflam inh, HT1080 IDH1KD tx, HT1080-NT tox)
Cn1nc(C(=O)NCC(c2cccs2)N2CCOCC2)c2ccccc2c1=O (configuration not stated)	TDP1 cell CPT 26µM, DT40 TDP1 no CPT 16µM
COc1cccc(OCCNC(=O)c2ccccc2Sc2ccccc2C#N)c1	TDP1 cell CPT inconclusive, DT40 TDP1 no CPT 16µM
Nc1ncc(S(=O)(=O)NCc2ccccc2F)cn1	none (no result: IL-1B inflam inh, HT1080 IDH1KD tx, HT1080-NT tox)
COc1cc(NC(=O)c2nccn2C)cc(C(=O)Nc2cccc(C(F)(F)F)c2)c1	TDP1 cell CPT inconclusive, DT40 TDP1 no CPT 6.5µM, HT1080 IDH1KD tx inconclusive, HT1080-NT tox inconclusive
COc1ccc2sc(-c3ccc(N(C)C)cc3)c(C#CC(C)(C)O)c2c1	TDP1 cell CPT 8.2µM, DT40 TDP1 no CPT 8.2µM, HT1080 IDH1KD tx inconclusive, HT1080-NT tox inconclusive
CCCc1ccc(Oc2cc(N3CCOCC3)nc(-c3ccccc3)n2)cc1	TDP1 cell CPT 29µM, DT40 TDP1 no CPT inconclusive
O=C(CNC(=O)c1ccc(Br)o1)OCc1ccc(Br)cc1	none
Cc1ccc(S(=O)(=O)CCC(=O)Nc2nnc(-c3cccs3)o2)cc1	TDP1 cell CPT inconclusive, IL-1B inflam inh -61, DT40 TDP1 no CPT 16µM
CC(C)C(=O)N1CCCC1(C)C(=O)Nc1ccccc1 (configuration not stated)	none
CNc1nc2c(c(=O)n(C)c(=O)n2C)n1Cc1ccccc1	TDP1 cell CPT inconclusive, DT40 TDP1 no CPT 13µM
OC(c1cccc(Cl)c1)c1nc(-c2cc3ccccc3o2)cs1 (configuration not stated)	TDP1 cell CPT inconclusive, DT40 TDP1 no CPT inconclusive, HT1080 IDH1KD tx inconclusive, HT1080-NT tox inconclusive
COc1ccc2nc(C)c3cc(C)oc3c2c1	none
O=C(NCCNC(=O)c1ccccc1F)c1ccco1	none
O=C1C=C(Nc2ccccc2C(=O)O)c2ccccc2C1=O	TDP1 cell CPT inconclusive, DT40 TDP1 no CPT inconclusive, HT1080 IDH1KD tx 18.4µM, HT1080-NT tox inconclusive
CC(=O)Nc1cccc(-c2ccnc3c2CC(C)(C(=O)Nc2ccc(Cl)c(C(F)(F)F)c2)O3)c1 (configuration not stated)	TDP1 cell CPT 10.3µM, IL-1B inflam inh -66.8, DT40 TDP1 no CPT 13µM, HT1080 IDH1KD tx 23.1µM, HT1080-NT tox inconclusive
Cc1cc(OC(C)C(=O)NNC(=O)Nc2ccc(F)cc2F)cc(C)c1Cl (configuration not stated)	IL-1B inflam inh inconclusive
O=C1c2ccccc2C(=O)N1CCCCN(C(=O)c1cccc([N+](=O)[O-])c1)c1ccc(Cl)cc1	TDP1 cell CPT 21µM, DT40 TDP1 no CPT 16µM
C/C(CC1CC(C)(C)OC1=O)=N\NC(N)=S (configuration not stated)	none

Source: PubChem (National Center for Advancing Translational Sciences (NCATS))
